# Where a name gives a salt, the structure may show the parent alone. ± gives the standard deviation of the averaged measurements. The full ranking holds about 1,900 compounds; the median of “normalised cell viability (NPI; 0 = phenylarsine oxide control, 1 = DMSO control)” is about 1, and the lowest 2% start at about 0.039. Shown is part of a subset that was picked to be rich in the lowest values.
# System: NCI-H1944
# Experiment: normalised cell viability (NPI; 0 = phenylarsine oxide control, 1 = DMSO control) (fraction of DMSO control); NCI-H1944 is a non-small cell lung cancer line; higher = more viable cells (less compound toxicity)
# Settings: 6 days
# [1] = glucocorticoid arm: hydrocortisone 2.75 uM co-treatment, compound 1 µM
# [2] = glucocorticoid arm: hydrocortisone 2.75 uM co-treatment, compound 5 µM
# [3] = glucocorticoid arm: hydrocortisone 2.75 uM pre-treated 2 days and continued, compound 1 µM
# [4] = glucocorticoid arm: hydrocortisone 2.75 uM pre-treated 2 days and continued, compound 5 µM
# [5] = glucocorticoid arm: vehicle, compound 1 µM
# [6] = glucocorticoid arm: vehicle, compound 5 µM
# 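Note: CTB read-out in 384-well plates, triplicate wells, NPI normalised per plate against 1 µM phenylarsine oxide (0) and 0.1% DMSO (1) controls.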
SMILES,normalised cell viability [1],normalised cell viability [2],normalised cell viability [3],normalised cell viability [4],normalised cell viability [5],normalised cell viability [6]
CN/C(=N\c1ccc(C2=NNC(=O)CC2C)cc1)NC#N (stereo unspecified),0.9943 ± 0.0046,0.992 ± 0.018,0.875 ± 0.22,0.9957 ± 0.0051,0.995 ± 0.005,0.997 ± 0.0052
CCN1C(=CC(C)=O)Sc2ccc(OC)cc21,0.982 ± 0.01,0.823 ± 0.013,0.994 ± 0.017,0.839 ± 0.021,1.01 ± 0.01,0.983 ± 0.017
Cc1cc(N2CCOCC2)cc2[nH]c(-c3c(NCC(O)c4cccc(Cl)c4)cc[nH]c3=O)nc12 (stereo unspecified),0.277 ± 0.0085,0.205 ± 0.011,0.3733 ± 0.0021,0.267 ± 0.0095,0.753 ± 0.051,0.263 ± 0.036
CCCCCCCCCCCCCCCC(=O)NCC(COP(=O)([O-])OCC[N+](C)(C)C)OCC (racemic) [rac-2-Ethoxy-3-hexadecanamido-1-propylphosphocholine],1.01 ± 0.01,1.09 ± 0.023,1.007 ± 0.0058,1.113 ± 0.0058,1.013 ± 0.0058,1.02 ± 0.011
CN1CCC[C@@H]1Cc1c[nH]c2ccc(CCS(=O)(=O)c3ccccc3)cc12 [Eletriptan HBr],1.013 ± 0.0058,1.03 ± 0.015,1.01 ± 0.01,1.02 ± 0.021,1.002 ± 0.0067,1.002 ± 0.0072
COc1ccc(NC(=O)c2ccc(-c3ccc(-c4noc(C)n4)cc3C)cc2)cc1N1CCN(C)CC1,1.006 ± 0.0063,0.000294 ± 0.00029,1.02 ± 0.01,0.00887 ± 0.01,0.9987 ± 0.0023,0.000181 ± 0.0015
COc1ccccc1N1CCN(CCCCNC(=O)c2ccc3ccccc3c2)CC1,0.9887 ± 0.0098,0.984 ± 0.026,0.998 ± 0.014,0.988 ± 0.032,0.9913 ± 0.0029,0.961 ± 0.033
CCCCCCCCCCCCCCCc1cccc(O)c1C(=O)O [Anacardic acid],1 ± 0.015,1.02 ± 0.0063,1.01 ± 0.012,1.02 ± 0.022,1 ± 0.024,1.01 ± 0.019
S=C(S)N1CCCC1 [Ammonium pyrrolidinedithiocarbamate],1 ± 0.015,0.994 ± 0.024,1.01 ± 0.018,1.004 ± 0.01,1.002 ± 0.0076,0.416 ± 0.095
N=c1ccn2c(n1)O[C@H]1[C@H](O)[C@@H](CO)O[C@H]12 [Ancitabine hydrochloride],0.16 ± 0.012,0.103 ± 0.012,0.652 ± 0.079,0.211 ± 0.0064,0.0511 ± 0.0082,0.0465 ± 0.00057
Nc1cc(C(F)(F)F)c(-c2cc(N3CCOCC3)nc(N3CCOCC3)n2)cn1,0.6 ± 0.048,0.203 ± 0.0045,0.713 ± 0.038,0.411 ± 0.029,0.613 ± 0.059,0.0297 ± 0.0061
CS(=O)(=O)N1CCc2c(-c3cnc(N)nc3)nc(N3CCOCC3)nc21,0.528 ± 0.021,0.513 ± 0.01,0.552 ± 0.058,0.627 ± 0.034,0.491 ± 0.024,0.651 ± 0.064
FC(F)c1nc2ccccc2n1-c1nc(N2CCOCC2)nc(N2CCOCC2)n1,0.649 ± 0.029,0.627 ± 0.013,0.603 ± 0.038,0.702 ± 0.054,0.691 ± 0.048,0.831 ± 0.028
CSc1nc(N)c2ncn([C@@H]3O[C@H](COP(=O)(O)OP(=O)(O)O)[C@@H](O)[C@H]3O)c2n1 [2-Methylthioadenosine diphosphate trisodium],1.007 ± 0.0058,1.02 ± 0.026,1.01 ± 0.012,1.06 ± 0.082,0.9917 ± 0.0072,1 ± 0.017
C[C@@H]1C(=O)O[C@H]2C[C@@]34[C@H]5C[C@@H](C(C)(C)C)[C@]36[C@@H](OC(=O)[C@@H]6O)O[C@@]4(C(=O)O5)[C@]21O [Ginkgolide A],0.9947 ± 0.0084,0.986 ± 0.01,0.994 ± 0.016,0.997 ± 0.02,1.002 ± 0.0072,0.9947 ± 0.0051
CCc1c(C(=O)NCCc2ccc(N3CCCCC3)cc2)[nH]c2ccc(Cl)cc12,1.01 ± 0.018,0.993 ± 0.021,1.027 ± 0.0058,0.999 ± 0.011,1 ± 0.0095,0.982 ± 0.012

SMILES,normalised cell viability [1],normalised cell viability [2],normalised cell viability [3],normalised cell viability [4],normalised cell viability [5],normalised cell viability [6]
NCC=CC(=O)O (stereo in doubt) [cis-4-Aminocrotonic acid],0.992 ± 0.0092,0.993 ± 0.015,0.9857 ± 0.0042,0.9765 ± 0.0092,0.973 ± 0.0079,0.9753 ± 0.0086
C[C@H]1C[C@H]2[C@@H]3CCC4=CC(=O)C=C[C@]4(C)[C@@]3(Cl)[C@@H](O)C[C@]2(C)[C@@]1(O)C(=O)CO [Beclomethasone],0.998 ± 0.0017,1.02 ± 0.01,1.01 ± 0.01,1,0.803 ± 0.031,0.738 ± 0.039
CCCCN(Cc1ccc(C(=O)NO)cc1)C(=O)Nc1ccccc1 [Nexturastat A],0.949 ± 0.017,0.9863 ± 0.0097,0.97 ± 0.02,0.963 ± 0.027,1.001 ± 0.009,0.967 ± 0.014
CC(C)[C@H](C(=O)Nc1ccc(C(=O)NO)cc1)c1ccccc1,0.752 ± 0.021,0.00258 ± 0.00047,0.897 ± 0.021,0.00754 ± 0.0016,0.172 ± 0.0081,0.00052 ± 0.00049
N#CC(=C(/N)Sc1ccccc1N)/C(C#N)=C(\N)Sc1ccccc1N,1.02 ± 0.011,1.08 ± 0.025,0.976 ± 0.016,1.01 ± 0.027,1.023 ± 0.0058,1.02 ± 0.015
CC#CCOC(=O)c1c(C)nc2sc3c(c2c1N)CCC(O)C3 (stereo unspecified),1.02 ± 0.021,1 ± 0.019,1.03 ± 0.038,1.03 ± 0.017,1.013 ± 0.0058,1.013 ± 0.0058
"COC1=C(OC)C(=O)c2ccccc2C1=O [2,3-Dimethoxy-1,4-naphthoquinone]",0.994 ± 0.01,0.905 ± 0.047,0.994 ± 0.0066,0.956 ± 0.01,0.997 ± 0.0027,0.8913 ± 0.0032
CCCCCC[C@@H]([C@@H](C)O)n1cnc2c(N)ncnc21 [erythro-9-(2-Hydroxy-3-nonyl)adenine hydrochloride],0.999 ± 0.001,0.992 ± 0.024,0.987 ± 0.012,0.997 ± 0.023,0.973 ± 0.0053,0.9777 ± 0.0055
CCCCCCCCCCCCCCCCCCOCC(COP(=O)([O-])OCC[N+](C)(C)C)OC (stereo unspecified),1.006 ± 0.0063,0.993 ± 0.015,0.9897 ± 0.0011,0.989 ± 0.028,0.9853 ± 0.0049,0.9957 ± 0.0059
CC(C)c1ccccc1Cc1cc(C(=O)Nc2ccc(S(=O)(=O)c3ccccc3C(C)(C)C)cc2)c(O)c(O)c1O,0.9933 ± 0.0099,0.826 ± 0.049,0.998 ± 0.014,0.961 ± 0.018,1.007 ± 0.0058,0.813 ± 0.033
CC(=O)NCC(=O)N1[C@@H]2CC[C@H]1c1ccc(Nc3ncc(C(F)(F)F)c(NC4CCC4)n3)cc12,0.712 ± 0.0091,0.552 ± 0.019,0.83 ± 0.0095,0.717 ± 0.01,0.301 ± 0.018,0.201 ± 0.017
C/C(=C\c1csc(C)n1)[C@@H]1C[C@@H]2O[C@]2(C)CCC[C@H](C)[C@H](O)[C@@H](C)C(=O)C(C)(C)[C@@H](O)CC(=O)N1 [Ixabepilone],0.132 ± 0.012,0.146 ± 0.018,0.484 ± 0.023,0.477 ± 0.05,0.0322 ± 0.0044,0.032 ± 0.004
CC(C)C[C@@H]1NC(=O)[C@@H](C(C)C)NC(=O)[C@@H]2CCCN2C(=O)[C@@H](CC(=O)O)NC(=O)[C@@H](Cc2c[nH]c3ccccc23)NC1=O,1.01 ± 0.014,1 ± 0.018,1.02 ± 0.025,1.003 ± 0.0061,0.9943 ± 0.005,1.013 ± 0.0058
Cc1ncc(-c2ccnc(Nc3ccc(S(C)(=O)=O)cc3)n2)n1C(C)C,0.584 ± 0.057,0.062 ± 0.0037,0.705 ± 0.061,0.319 ± 0.083,0.191 ± 0.045,0.0177 ± 0.0014
"CN(C)CCC(c1ccc(Cl)cc1)c1ccccn1 (single isomer, unassigned; (+)) [(+)-Chlorpheniramine maleate]",0.9827 ± 0.0045,0.997 ± 0.012,0.979 ± 0.004,1.005 ± 0.0071,0.968 ± 0.011,0.978 ± 0.003
